Structures are written as SMILES. The source made the active and inactive calls.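 Rule for the calls: active = peak TRPC6 channel inhibition above 30% at some tested dose, with a fitted dose response curve; inactive = no inhibition at any dose or no curve fitted.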

The target of the assay is Short transient receptor potential channel 6 (Mus musculus) (UniProt Q61143). Kind of assay: mouse TRPC6 channel blockers, concentration series – HEK293 cells, membrane potential dye, quadruplicate, selectivity assay for selective TRPC4 inhibitor project, dose response (AID 652195). The following applies: FDSS; series mostly up to 20 µM.
Chain of Short transient receptor potential channel 6 (Mus musculus) (Q61143 whole entry, looked up): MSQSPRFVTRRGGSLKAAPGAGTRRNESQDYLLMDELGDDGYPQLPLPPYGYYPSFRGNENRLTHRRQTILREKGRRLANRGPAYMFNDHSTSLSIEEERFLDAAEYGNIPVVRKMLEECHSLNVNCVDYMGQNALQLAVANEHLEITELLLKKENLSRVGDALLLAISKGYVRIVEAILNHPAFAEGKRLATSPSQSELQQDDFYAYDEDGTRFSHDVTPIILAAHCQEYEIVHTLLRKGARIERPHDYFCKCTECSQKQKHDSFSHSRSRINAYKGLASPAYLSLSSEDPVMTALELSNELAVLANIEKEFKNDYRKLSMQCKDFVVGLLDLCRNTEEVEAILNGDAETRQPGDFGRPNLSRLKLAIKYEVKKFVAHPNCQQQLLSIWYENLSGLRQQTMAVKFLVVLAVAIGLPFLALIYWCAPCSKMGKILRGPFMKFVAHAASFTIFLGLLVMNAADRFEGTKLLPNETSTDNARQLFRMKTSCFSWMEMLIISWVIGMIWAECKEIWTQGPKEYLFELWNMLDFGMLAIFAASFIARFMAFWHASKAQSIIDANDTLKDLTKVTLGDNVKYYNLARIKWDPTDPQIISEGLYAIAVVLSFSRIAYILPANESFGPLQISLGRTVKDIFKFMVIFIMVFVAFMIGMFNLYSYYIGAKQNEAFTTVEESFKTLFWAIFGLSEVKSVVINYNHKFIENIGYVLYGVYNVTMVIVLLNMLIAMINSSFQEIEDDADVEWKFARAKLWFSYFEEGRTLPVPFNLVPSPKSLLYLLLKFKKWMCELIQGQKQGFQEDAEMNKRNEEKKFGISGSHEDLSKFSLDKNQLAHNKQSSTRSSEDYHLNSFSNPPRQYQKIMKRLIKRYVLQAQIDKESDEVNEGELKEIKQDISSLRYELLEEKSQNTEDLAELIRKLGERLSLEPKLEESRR
On to `OC1CCCN(c2ccc3ccccc3n2)C1` (centres undefined), for which the result was inactive.

As to `FC1(F)CCN(c2ccc3ccccc3n2)CC1`, the result was inactive.

Take `Cc1cc(N2CCCC(F)C2)nc2ccccc12` (centres undefined): the call was inactive.

Take `Cc1cc(N2CCC(O)CC2)nc2ccccc12`: the call was inactive.

As to `O=C1CCN(c2ccc3ccccc3n2)CC1`, the call was inactive.

With `Cc1cc(N2CCC(=O)CC2)nc2ccccc12`, the result was inactive.

On to `Cc1cc(N2CCC(F)(F)CC2)nc2ccccc12`, for which the compound was called inactive.

As to `C[C@H]1CCCN1c1ccc2ccccc2n1`, the compound was classed as inactive.

For the compound `c1ccc2nc(N3CCCC3)ccc2c1`, the outcome was inactive.

As to `FC1CCCN(c2ccc3ccccc3n2)C1` (centres undefined), the compound was called inactive.

As for `Cc1cc(-n2ccnc2)nc2ccccc12`, the result was inactive.

On to `Cc1cc(N(C)C)nc2ccccc12`, for which the outcome was inactive.

Take `Cc1cc(N2CCC(O)C2)nc2ccccc12` (centres undefined): the compound was classed as inactive.

As to `FC1CCN(c2ccc3ccccc3n2)CC1`, the outcome was inactive.

Consider `OC1CCN(c2ccc3ccccc3n2)CC1`, for which the compound was called inactive.

Regarding `Cc1cc(-n2cccc2)nc2ccccc12`, the compound was called inactive.

For the compound `OC1CCN(c2ccc3ccccc3n2)C1` (centres undefined), the call was inactive.

For `Cc1cc(N2CCC(F)CC2)nc2ccccc12`, the compound was classed as inactive.

As to `Cc1cc(-n2cccn2)nc2ccccc12`, the call was inactive.
